Test results reported in the supplement of paper PMC4723716.
± gives the uncertainty stated by the source. The full ranking holds about 9,900 compounds; the median of “viability index relative to DMSO control” is about 1, and the lowest 2% start at about 0.85. Many of the other results were omitted from the sample, so the lowest values are more common in it than they were.

Test system: Plasmodium falciparum NF54 stage V gametocytes
Experiment: viability index relative to DMSO control (fraction); higher = less gametocyte killing
Details: 2.5 µM, incubation time: 72 h
Outline: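 P. falciparum NF54 stage V gametocytes (serum-free medium, 0.75% gametocytemia, 1.25% hematocrit) were exposed to compound at 2.5 µM for 72 hr at 37°C under low oxygen, then stained with MitoTracker Red CMXRos and saponin for one to two hours. Red particles of 20–70 µm2 in one field per well were counted, and the viability index is that count scaled to the plate mean of solvent-only wells.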

[1] = library set: Broad Institute DOS
[2] = library set: Broad Institute Blood Stage

| Structure (SMILES) | viability index [1] | viability index [2] |
| --- | --- | --- |
| C[C@@H]1CN([C@H](C)CO)C(=O)c2cccc(NC(=O)c3nc4ccccc4s3)c2O[C@H]1CN(C)C(=O)Nc1ccc2c(c1)OCO2 | 0.9047 ± 0.0069 |  |
| Cc1ccc(OC(=O)N(C)C[C@@H]2OCc3ccccc3-c3ccccc3C(=O)N([C@H](C)CO)C[C@H]2C)cc1 | 0.834 ± 0.091 |  |
| COc1ccc(-c2ccc([C@H]3[C@@H]4CN(S(=O)(=O)c5ccccc5C)C[C@H]3N4)cc2)cc1 | 0.916 ± 0.068 |  |
| COc1ccc(-c2ccccc2[C@@H]2[C@@H](CO)N(C(=O)NC(C)C)[C@H]2C#N)cc1 | 1.1 ± 0.063 |  |
| CC(C)(C)S(=O)N1Cc2cc(C(=O)NCc3ccc(Oc4ccccc4)cc3)nc(-c3cccc(-c4cccc(F)c4)c3)c2[C@@H]1CCO (stereo partly drawn) | 1.02 ± 0.034 |  |
| O=C(Cc1ccncc1)N1CC[C@@H]2[C@H](CO)Nc3ccc(Br)cc3[C@@H]21 | 1.077 ± 0.0015 |  |
| C[C@@H]1C/C=C/C[C@@H](c2cccc(Cl)c2)NC(=O)[C@H](Cc2ccccc2)N(C)C(=O)c2ccccc2O1.C[C@@H]1C/C=C\C[C@@H](c2cccc(Cl)c2)NC(=O)[C@H](Cc2ccccc2)N(C)C(=O)c2ccccc2O1 | 0.94 ± 0.029 |  |
| COCC(=O)NC[C@@H]1[C@H](c2ccccc2)[C@H](CO)N1C(=O)c1ccccc1 | 0.986 ± 0.17 |  |
| CC(C)C#Cc1ccc([C@H]2[C@@H](CO)N3C(=O)CN(C(=O)Cc4ccccc4)C[C@H]23)cc1 | 0.848 ± 0.025 |  |
| COc1cccc(-c2ccc([C@@H]3[C@@H]4CN(S(=O)(=O)Cc5ccccc5)C[C@H]3N4)cc2)c1 | 0.808 ± 0.031 |  |
| Cc1ccccc1S(=O)(=O)N1C[C@@H]2N[C@H](C1)[C@@H]2c1ccc(-c2cccc(C#N)c2)cc1 | 0.903 ± 0.018 |  |
| COc1cccc(C#Cc2ccc([C@H]3[C@H]4CN(C(=O)Cc5cccnc5)CC(=O)N4[C@H]3CO)cc2)c1 | 1.057 ± 0.0037 |  |
| COCC(=O)N1CC(=O)N2[C@H](CO)[C@@H](c3ccc(-c4ccccc4F)cc3)[C@@H]2C1 | 1.07 ± 0.083 |  |
| C[C@H](CO)N1C[C@H](C)[C@@H](CN(C)S(=O)(=O)c2ccccc2F)Oc2ncc(/C=C/c3ccccc3)cc2C1=O | 1.05 ± 0.049 |  |
| COc1ccc(NC(=O)N(C)C[C@H]2Oc3c(NC(=O)CCCCCC(=O)Nc4ccccc4N)cccc3C(=O)N([C@@H](C)CO)C[C@H]2C)cc1 | 0.645 ± 0.046 |  |
| Cc1ccc(S(=O)(=O)N2CC[C@H]3[C@H](CO)Nc4ccc(-c5cccc(C(=O)N(C)C)c5)cc4[C@H]32)cc1 | 0.7 ± 0.018 |  |
| O=C(c1cnccn1)N1C[C@@H]2N[C@H](C1)[C@@H]2c1ccc(/C=C/c2ccccc2)cc1 | 1.05 ± 0.026 |  |
| COc1ccc(S(=O)(=O)Nc2ccc3c(c2)CC(=O)N([C@H](C)CO)C[C@@H](C)[C@@H](CN(C)C(=O)Nc2c(C)noc2C)O3)cc1 | 1.101 ± 0.0069 |  |
| CCS(=O)(=O)Nc1ccc2c(c1)C(=O)N(C)[C@@H]1CC[C@H](CC(=O)NC3CCCCC3)O[C@@H]1CO2 | 0.905 ± 0.12 |  |
| N#Cc1ccc(-c2ccc([C@@H]3[C@@H]4CN(C(=O)Nc5ccc6c(c5)OCO6)C[C@H]3N4)cc2)cc1 | 0.56 ± 0.15 |  |
| Cc1cccc(S(=O)(=O)N2CC[C@@H]3[C@@H](CO)Nc4ccc(-c5ccccc5F)cc4[C@@H]32)c1 | 1.18 ± 0.029 |  |
| Cc1noc(C)c1NC(=O)N[C@@H]1C=C[C@@H](CC(=O)Nc2ccc(-c3ccccc3)cc2)O[C@@H]1CO | 0.979 ± 0.1 |  |
| O=C(c1cnccn1)N1CC(=O)N2[C@H](CO)[C@@H](c3ccc(-c4cccc(F)c4)cc3)[C@@H]2C1 | 0.99 ± 0.047 |  |

| Structure (SMILES) | viability index [1] | viability index [2] |
| --- | --- | --- |
| COCc1cn([C@@H]2C[C@@H]3O[C@@H](CO)CC[C@@H]3O[C@@H]2CCc2ccc(-c3ccc(OC)cc3)cc2)nn1 |  | 0.811 ± 0.063 |
| COc1ccccc1NC(=O)Nc1ccc2c(c1)OC[C@@H](C)N(Cc1ccccc1Cl)C[C@@H](C)[C@H](OC)CN(C)C2=O |  | 0.821 ± 0.053 |
| CO[C@@H]1CN(C)C(=O)c2cc(NS(C)(=O)=O)ccc2OC[C@@H](C)N(C(=O)C2CCOCC2)C[C@@H]1C | 1.17 ± 0.07 |  |
| C[C@H]1CN([C@@H](C)CO)C(=O)c2cccc(NC(=O)C3CCOCC3)c2O[C@@H]1CN(C)C(=O)Nc1cccc2ccccc12 | 1.03 ± 0.11 |  |
| C/C=C/c1ccc([C@H]2[C@@H](CO)N(CC3CCCCC3)[C@@H]2CNC(C)C)cc1 |  | 0.565 ± 0.068 |
| C[C@H](CO)N1C[C@H](C)[C@H](CN(C)C(=O)Nc2ccc(C(F)(F)F)cc2)Oc2ccc(NS(=O)(=O)c3ccc(Cl)cc3)cc2CC1=O | 1.009 ± 0.0083 |  |
| C[C@H](CO)N1C[C@H](C)[C@@H](CN(C)C(=O)Nc2ccc(-c3ccccc3)cc2)OCc2ccccc2-c2ccccc2C1=O | 1.019 ± 0.0076 |  |
| CCc1cnc(N2[C@H](C#N)[C@@H](c3ccc(-c4cccc(F)c4)cc3)[C@@H]2CO)s1 | 1.12 ± 0.11 |  |
| CCCNC(=O)Nc1ccc2c(c1)OC[C@@H](C)N(C(=O)C1CCOCC1)C[C@H](C)[C@H](OC)CN(C)C2=O | 0.996 ± 0.052 |  |
| C[C@H](CO)N1C[C@H](C)[C@H](CN(C)C(=O)NC2CCCCC2)OCc2ccccc2-c2ccccc2C1=O | 1.03 ± 0.03 |  |
| CC(C)NC(=O)Nc1ccc2c(c1)C(=O)N(C)[C@@H]1CC[C@H](CC(=O)NCc3ccc(F)cc3)O[C@@H]1CO2 | 1.11 ± 0.047 |  |
| CC(C)[C@H]1C(=O)N[C@H](c2cccc(Cl)c2)C/C=C/C[C@H](C)Oc2ccccc2C(=O)N1C.CC(C)[C@H]1C(=O)N[C@H](c2cccc(Cl)c2)C/C=C\C[C@H](C)Oc2ccccc2C(=O)N1C | 0.9865 ± 0.0032 |  |
| C[C@H]1CN([C@@H](C)CO)C(=O)c2c(c3ccccc3n2C)-c2ccccc2CO[C@H]1CN(C)S(=O)(=O)c1ccc(Cl)cc1 |  | 0.738 ± 0.023 |
| C[C@@H]1CN([C@@H](C)CO)C(=O)c2c(c3ccccc3n2C)-c2ccccc2CO[C@@H]1CN(C)Cc1cccc(C(F)(F)F)c1 | 0.839 ± 0.039 |  |
| COCC#Cc1ccc([C@@H]2[C@@H](CO)N3C(=O)CN(C(=O)c4ccncc4)C[C@H]23)cc1 | 1.12 ± 0.087 |  |
| Cc1noc(C)c1NC(=O)Nc1ccc2c(c1)C(=O)N(C)[C@H]1CC[C@H](CC(=O)Nc3ccc4c(c3)CCCC4)O[C@@H]1CO2 | 1.086 ± 0.0014 |  |
| COc1ccc(S(=O)(=O)Nc2ccc3c(c2)[C@H]2C[C@H](CC(=O)N(C)C)O[C@@H](CO)[C@H]2O3)cc1 | 1.11 ± 0.014 |  |
| Cc1ccc(S(=O)(=O)N(C)C[C@@H]2OCc3ccccc3-c3c(n(C)c4ccccc34)C(=O)N([C@@H](C)CO)C[C@@H]2C)cc1 |  | 0.728 ± 0.062 |
| CC(C)NC(=O)N1[C@H](C#N)[C@H](c2ccc(C#CC3CCCCC3)cc2)[C@@H]1CO |  | 0.822 ± 0.041 |
| C/C=C/c1ccc([C@H]2[C@@H](CO)N3C(=O)CN(S(=O)(=O)c4ccccc4)C[C@H]23)cc1 | 0.975 ± 0.12 |  |
| C[C@H](CO)N1C[C@H](C)[C@H](CN(C)C(=O)c2cc(Cl)cc(Cl)c2)OCc2ccccc2-c2ccccc2C1=O | 1.04 ± 0.066 |  |
| CN(C)C(=O)c1cccc(-c2cccc(-c3nc(C(=O)N4CCCCC4)cc4c3[C@H](CCO)N([S@@](=O)C(C)(C)C)C4)c2)c1 | 1.04 ± 0.0013 |  |
| C[C@@H]1CN([C@@H](C)CO)C(=O)c2cc(NS(=O)(=O)c3cn(C)cn3)ccc2O[C@H]1CN(C)S(=O)(=O)c1ccc(F)cc1 | 1.06 ± 0.038 |  |

| Structure (SMILES) | viability index [1] | viability index [2] |
| --- | --- | --- |
| C[C@H](CO)N1C[C@H](C)[C@@H](CN(C)Cc2cccc(C(=O)Nc3ccccc3N)c2)OCc2ccccc2-c2c(n(C)c3ccccc23)C1=O | 0.887 ± 0.053 |  |
| CC(C)(C)[S@@](=O)N1Cc2cc(C(=O)NCCc3ccncc3)nc(-c3cccc(-c4cccc(C#N)c4)c3)c2[C@H]1CCO | 1.06 ± 0.084 |  |
| CCc1nc(N2[C@H](CO)[C@H](c3ccccc3-c3ccc(F)cc3)[C@@H]2C#N)sc1C | 1.03 ± 0.12 |  |
| N#C[C@@H]1[C@H](c2ccccc2-c2cccc(F)c2)[C@H](CO)N1C(=O)CN1CCOCC1 | 1.15 ± 0.068 |  |
| Cc1noc(C)c1NC(=O)Nc1ccc2c(c1)C(=O)N([C@@H](C)CO)C[C@H](C)[C@H](CN(C)S(=O)(=O)c1cccs1)OCCCC[C@@H](C)O2 | 1.09 ± 0.045 |  |
| CN1C(=O)c2cc(NC(=O)c3cnccn3)ccc2OC[C@@H]2O[C@H](CC(=O)N[C@@H]3CCN(Cc4ccccc4)C3)CC[C@H]21 | 1.05 ± 0.031 |  |
| CCC(=O)Nc1ccc2c(c1)C(=O)N(C)C[C@@H](OC)[C@H](C)CN(C(=O)Cc1cccnc1)[C@@H](C)CO2 | 1.13 ± 0.043 |  |
| CC(C)NC(=O)Nc1ccc2c(c1)C(=O)N(C)[C@H]1CC[C@H](CC(=O)NCc3ccc(F)cc3)O[C@H]1CO2 | 0.919 ± 0.034 |  |
| C[C@H]1CN([C@@H](C)CO)C(=O)CCCn2nncc2CO[C@@H]1CN(C)Cc1ccccc1C(=O)O | 1.04 ± 0.031 |  |
| C/C=C/c1ccc([C@H]2[C@@H]3CN(C(=O)Nc4ccccc4F)C[C@H]2N3)cc1 | 1.06 ± 0.034 |  |
| Cc1ccc(S(=O)(=O)N[C@H]2CC[C@@H](CC(=O)NCc3ccncn3)O[C@@H]2CO)cc1 | 1.01 ± 0.11 |  |
| C[C@@H]1CN([C@@H](C)CO)C(=O)c2cc(/C=C/c3ccccc3)cnc2O[C@@H]1CN(C)S(=O)(=O)c1ccccc1F | 1.02 ± 0.059 |  |
| O=S(=O)(c1cccc(F)c1)N1CC[C@H]2[C@H](CO)Nc3ccc(C#Cc4ccccc4F)cc3[C@H]21 | 1.1 ± 0.012 |  |
| NCC[C@H]1CC[C@@H](NC(=O)Cc2ccncc2)[C@H](CO)O1 | 1.091 ± 0.0072 |  |
| CCCNC(=O)N1CC(=O)N2[C@H](CO)[C@@H](c3ccc(C#Cc4cccc(OC)c4)cc3)[C@H]2C1 | 0.936 ± 0.075 |  |
| Cc1ccccc1-c1ccc2c(c1)O[C@@H](CN(C)C(=O)Nc1ccc(C(F)(F)F)cc1)[C@H](C)CN([C@@H](C)CO)S2(=O)=O | 1.09 ± 0.078 |  |
| Cc1ccccc1S(=O)(=O)N1C[C@@H]2N[C@H](C1)[C@H]2c1ccc(-c2cccc(C#N)c2)cc1 | 1.03 ± 0.033 |  |
| COc1ccc2c3c([C@H](CO)N(C[C@]33CCN(CC3)C(=O)c3ccc4OCOc4c3)C(=O)Nc3ccc(F)cc3)n(C)c2c1 | 0.846 ± 0.055 |  |
| CCCC(=O)N1C[C@@]2(C1)CN([C@H](CO)c1[nH]c3cc(OC)ccc3c21)S(=O)(=O)c1ccc(C)cc1 | 0.946 ± 0.074 |  |
| O=C(C[C@H]1C[C@H]2c3cc(NC(=O)C4CCOCC4)ccc3O[C@H]2[C@H](CO)O1)NCc1cccnc1 | 1.086 ± 0.0019 |  |
| CC(C)(C)[S@@](=O)N1Cc2cc(C(=O)NC3CCC3)nc(-c3cccc(Br)c3)c2[C@H]1CCO | 0.994 ± 0.058 |  |
| C[C@@H]1CN([C@@H](C)CO)C(=O)c2cc(C#Cc3ccccc3)cnc2O[C@H]1CN(C)C(=O)c1ccccc1 | 1 ± 0.091 |  |
| CCS(=O)(=O)N1C[C@@]2(C1)CN(CC1CCOCC1)[C@H](CO)c1c2c2ccc(OC)cc2n1C | 0.985 ± 0.037 |  |
